# Measurements published in PubChem BioAssay (Tox21).
# “And” between values parts separate entries of the source, which are not always exact repeats. Equal values may be shown once. Records with an inconclusive call do not appear. Where a call stands in place of a potency, no number is given. The source made the active and inactive calls. Calls follow the shape of the dose curve; as a rule, active = well fitted curve in the direction sought with a large enough effect in the repeat runs; inconclusive = weak or mixed curves; inactive = no such curve, though single readings can be large; an effect the other way counts as inactive or inconclusive.
# Test system: not listed separately
# Assay: qHTS assay to identify small molecule agonists of the constitutive androstane receptor (CAR) signaling pathway - cell viability counter screen (AID 1224836); also: nearly all actives have a fitted effect of over 45% in size
# Conditions: HepG2-CYP2B6-hCAR viability, CellTiter-Fluor, 23 h, PK11195 added to every well; series mostly up to 92.4 µM
# In short: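 Fluorescence from CellTiter-Fluor indicates live cells after 23 h exposure. The human hepatoma line expresses hCAR and a CYP2B6-2.2kb reporter. Incubation medium contains 0.75 uM PK11195 (final).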
# Potency is read from the fitted curve at half-maximal effect.
row,SMILES,Potency
1,CC(=[OH+])/C=C(/C)[O-].CC(=[OH+])/C=C(\C)[O-].CC(=[OH+])/C=C(\C)[O-].[Fe],inactive
2,CN(C)C(=S)[S-].CN(C)C(=S)[S-].[Cu+2],3.73 µM (active)
3,O=C(CBr)c1ccc(O)cc1,inactive
4,CC[C@H]1C[C@@H]2C[C@H]3c4[nH]c5ccc(OC)cc5c4CCN(C2)[C@@H]13,inactive
5,CCCCCCCCCCCCCCC(Br)C(=O)O (stereo not given),inactive
6,ClCc1ccccc1CCl,inactive
7,CCCSP(=O)(OCC)SCCC,inactive
8,COc1ccc([N+](=O)[O-])cc1O,inactive
9,C[C@@H]1O[C@@H](O[C@H]2C[C@@H](O)[C@]3(CO)[C@H]4[C@H](O)C[C@]5(C)[C@@H](C6=CC(=O)OC6)CC[C@]5(O)[C@@H]4CC[C@]3(O)C2)[C@H](O)[C@H](O)[C@H]1O,231 nM (active) and 266 nM (active)
10,CCCCN(CCCC)C(=S)[S-].CCCCN(CCCC)C(=S)[S-].[Zn+2],21.7 µM (active)
11,CC(C)(COCC1CO1)COCC1CO1 (stereo not given),inactive
12,CC[C@H](C)[C@H]1O[C@]2(C=C[C@@H]1C)C[C@@H]1C[C@@H](C/C=C(\C)[C@@H](O[C@H]3C[C@H](OC)[C@@H](O[C@H]4C[C@H](OC)[C@@H](O)[C@H](C)O4)[C@H](C)O3)[C@@H](C)/C=C/C=C3\CO[C@@H]4[C@H](O)C(C)=C[C@@H](C(=O)O1)[C@]34O)O2,32.2 µM (active)
13,Nc1ccc(Cl)cc1C(=O)c1ccccc1,inactive
14,BrCC(Br)c1ccccc1 (stereo not given),inactive
15,CCCN(CCC)c1c([N+](=O)[O-])cc(S(N)(=O)=O)cc1[N+](=O)[O-],65.2 µM (active)
16,N#C/C=C/C#N,inactive
17,Cc1cc(C)c(C2=C(OC(=O)CC(C)(C)C)C3(CCCC3)OC2=O)c(C)c1,inactive
18,N#Cc1ccccc1Cl,inactive
19,CN(C)C(=S)S,19.7 µM (active) and 6.81 µM (active) and 27.3 µM (active)
20,[Cd+2].[Cl-].[Cl-],5.49 µM (active) and 9.69 µM (active)
21,CC(=O)[O-].CC(=O)[O-].[Hg+2],7.7 µM (active)
22,O=C(CCl)C(Cl)Cl,21.9 µM (active)
23,CCCCCCCCc1ccc(O)cc1,69 µM (active)
24,CC(=O)[O-].[Tl+],inactive
25,CCc1cc(C)cc(CC)c1-c1c(OC(=O)C(C)(C)C)n2n(c1=O)CCOCC2,inactive
26,CC(O)C#N (stereo not given),inactive
27,CC(=O)[O-].CC(=O)[O-].O.O.[Cd+2],5.37 µM (active)

# Test system: not listed separately
# Assay: qHTS assay to identify small molecule antagonists of the constitutive androstane receptor (CAR) signaling pathway - cell viability counter screen (AID 1224837); also: nearly all actives have a fitted effect of over 45% in size
# Conditions: HepG2-CYP2B6-hCAR viability, CellTiter-Fluor, 23 h, co-treated with 50 nM CITCO; series mostly up to 92.4 µM
# In short: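 Multiplexed cytotoxicity read-out for the CAR antagonist screen: double-stable HepG2-CYP2B6-hCAR cells co-treated with 50 nM CITCO (final) and compound over 15 concentrations, incubated 23 hr, then assessed by CellTiter-Fluor fluorescence.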
row,SMILES,Potency
1,CN(C)C(=S)[S-].CN(C)C(=S)[S-].[Cu+2],1.49 µM (active)
2,O=C(CBr)c1ccc(O)cc1,inactive
3,N#Cc1c(-c2ccc(Cl)cc2)[nH]c(C(F)(F)F)c1Br,1.22 µM (active)
4,COc1ccc([N+](=O)[O-])cc1O,inactive
5,Nc1ccc([N+](=O)[O-])cc1Cl,inactive
6,BrCC(Br)c1ccccc1 (stereo not given),inactive
7,CCc1nn(C)c(C(=O)NCc2ccc(C(C)(C)C)cc2)c1Cl,inactive
8,N#Cc1ccccc1Cl,inactive
9,CN(C)C(=S)S,27.9 µM (active) and 7.64 µM (active) and 27.3 µM (active)
10,[Cd+2].[Cl-].[Cl-],4.36 µM (active) and 9.69 µM (active)
11,CC(=O)[O-].CC(=O)[O-].[Hg+2],4.86 µM (active)
12,CC(=O)[O-].CC(=O)[O-].O.O.[Cd+2],6.76 µM (active)

# Biological target: Nuclear receptor subfamily 1 group I member 3 (Homo sapiens) (UniProt Q14994)
# Sequence (Q14994 whole entry, looked up): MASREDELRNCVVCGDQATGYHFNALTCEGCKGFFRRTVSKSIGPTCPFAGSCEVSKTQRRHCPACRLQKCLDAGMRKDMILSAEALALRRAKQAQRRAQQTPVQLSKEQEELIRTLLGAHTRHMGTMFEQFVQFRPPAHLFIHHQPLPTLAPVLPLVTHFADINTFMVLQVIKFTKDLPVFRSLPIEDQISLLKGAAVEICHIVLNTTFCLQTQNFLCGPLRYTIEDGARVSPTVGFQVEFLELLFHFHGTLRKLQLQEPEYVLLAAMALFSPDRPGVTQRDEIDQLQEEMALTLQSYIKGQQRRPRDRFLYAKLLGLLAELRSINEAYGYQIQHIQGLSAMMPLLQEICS
# Assay: qHTS assay to identify small molecule antagonists of the constitutive androstane receptor (CAR) signaling pathway (AID 1224838); also: nearly all actives have a fitted effect of over 40% in size
# Conditions: HepG2-CYP2B6-hCAR luciferase, CITCO-stimulated, 24 h; series mostly up to 92.4 µM
# In short: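 Compounds were titrated across 15 concentrations onto HepG2 cells double-stably expressing hCAR and a CYP2B6-2.2kb reporter, together with 50 nM CITCO (final). After 24 h at 37 C, luciferase activity was measured by luminescence.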
row,SMILES,Potency
1,CC[C@H]1C[C@@H]2C[C@H]3c4[nH]c5ccc(OC)cc5c4CCN(C2)[C@@H]13,inactive
2,CCCCCCCCCCCCCCC(Br)C(=O)O (stereo not given),inactive
3,ClCc1ccccc1CCl,inactive
4,N#Cc1c(-c2ccc(Cl)cc2)[nH]c(C(F)(F)F)c1Br,0.969 µM (active)
5,Oc1c(Br)c(Br)c(Br)c(Br)c1Br,inactive
6,CC1(C)CC/C(=C/c2ccc(Cl)cc2)C1(O)Cn1cncn1 (stereo not given),inactive
7,CC(C)(COCC1CO1)COCC1CO1 (stereo not given),inactive
8,Nc1ccc([N+](=O)[O-])cc1Cl,inactive
9,CC[C@H](C)[C@H]1O[C@]2(C=C[C@@H]1C)C[C@@H]1C[C@@H](C/C=C(\C)[C@@H](O[C@H]3C[C@H](OC)[C@@H](O[C@H]4C[C@H](OC)[C@@H](O)[C@H](C)O4)[C@H](C)O3)[C@@H](C)/C=C/C=C3\CO[C@@H]4[C@H](O)C(C)=C[C@@H](C(=O)O1)[C@]34O)O2,40.5 µM (active)
10,Cc1cc(C(C)(C)c2cc(C)c(O)c(C)c2)cc(C)c1O,inactive
11,N#C/C=C/C#N,inactive
12,Cc1cc(C)c(C2=C(OC(=O)CC(C)(C)C)C3(CCCC3)OC2=O)c(C)c1,inactive
13,O=C(CCl)C(Cl)Cl,13.8 µM (active)
14,CCCCCCCCc1ccc(O)cc1,inactive
15,Nc1ccc(Cc2ccc(N)c(Cl)c2)cc1Cl,inactive
16,CC(O)C#N (stereo not given),30.6 µM (active)

# Biological target: Nuclear receptor subfamily 1 group I member 3 (Homo sapiens) (UniProt Q14994)
# Assay: qHTS assay to identify small molecule agonists of the constitutive androstane receptor (CAR) signaling pathway (AID 1224839); also: nearly all actives have a fitted effect of over 15% in size
# Conditions: HepG2 hCAR CYP2B6-luciferase, agonist mode, 24 h; series mostly up to 92.4 µM
# In short: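 Stable hCAR/CYP2B6-2.2kb HepG2 line in DMEM with 10% FBS; compounds (15 concentrations) and 0.75 uM PK11195 final, 24 h at 37 C/5% CO2, then ONE-Glo luminescence after 30 min.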
row,SMILES,Potency
1,CC[C@H]1C[C@@H]2C[C@H]3c4[nH]c5ccc(OC)cc5c4CCN(C2)[C@@H]13,inactive
2,CCCCCCCCCCCCCCC(Br)C(=O)O (stereo not given),inactive
3,ClCc1ccccc1CCl,inactive
4,CCCSP(=O)(OCC)SCCC,25.2 µM (active)
5,N#Cc1c(-c2ccc(Cl)cc2)[nH]c(C(F)(F)F)c1Br,inactive
6,C[C@@H]1O[C@@H](O[C@H]2C[C@@H](O)[C@]3(CO)[C@H]4[C@H](O)C[C@]5(C)[C@@H](C6=CC(=O)OC6)CC[C@]5(O)[C@@H]4CC[C@]3(O)C2)[C@H](O)[C@H](O)[C@H]1O,inactive
7,Oc1c(Br)c(Br)c(Br)c(Br)c1Br,inactive
8,CC1(C)CC/C(=C/c2ccc(Cl)cc2)C1(O)Cn1cncn1 (stereo not given),inactive
9,CC(C)(COCC1CO1)COCC1CO1 (stereo not given),inactive
10,CC[C@H](C)[C@H]1O[C@]2(C=C[C@@H]1C)C[C@@H]1C[C@@H](C/C=C(\C)[C@@H](O[C@H]3C[C@H](OC)[C@@H](O[C@H]4C[C@H](OC)[C@@H](O)[C@H](C)O4)[C@H](C)O3)[C@@H](C)/C=C/C=C3\CO[C@@H]4[C@H](O)C(C)=C[C@@H](C(=O)O1)[C@]34O)O2,inactive
11,CCc1nn(C)c(C(=O)NCc2ccc(C(C)(C)C)cc2)c1Cl,inactive
12,CCCN(CCC)c1c([N+](=O)[O-])cc(S(N)(=O)=O)cc1[N+](=O)[O-],16.4 µM (active)
13,Cc1cc(C(C)(C)c2cc(C)c(O)c(C)c2)cc(C)c1O,4.69 µM (active)
14,N#C/C=C/C#N,64 µM (active)
15,Cc1cc(C)c(C2=C(OC(=O)CC(C)(C)C)C3(CCCC3)OC2=O)c(C)c1,inactive
16,O=C(CCl)C(Cl)Cl,inactive
17,O=c1[nH]c2ccccc2n1CCCN1CCC(n2c(=O)[nH]c3cc(Cl)ccc32)CC1,inactive
18,CCCCCCCCc1ccc(O)cc1,48.9 µM (active)
19,Nc1ccc(Cc2ccc(N)c(Cl)c2)cc1Cl,16.7 µM (active)
20,CC(O)C#N (stereo not given),inactive
